# Experimental data reported in the antibiotic and cytotoxicity screens of Wong et al. (2023).
# Screen size: about 39,000 compounds; about 1,500 (3.8%) were called active. This is one part of a sample in which actives are shown more often than they occur.
# Test system: HSkMC (human skeletal muscle cells)
# Experiment: cytotoxicity call (relative viability < 0.9)
# Settings: 10 µM
row,SMILES,cytotoxicity call
1,C[C@@H]1CN([C@H](C)CO)S(=O)(=O)c2ccc(C3=CCCC3)cc2O[C@H]1CN(C)C(=O)c1cnccn1,inactive
2,Cc1noc(C)c1S(=O)(=O)N(C)C[C@H]1Oc2ccc(NC(=O)Cc3cn(C)c4ccccc34)cc2CC(=O)N([C@H](C)CO)C[C@H]1C,inactive
3,O=C(C[C@H]1CC[C@H]2[C@@H](COC[C@@H](O)CN2S(=O)(=O)c2ccc(Cl)cc2)O1)NCC1CCCCC1,inactive
4,C[C@@H]1CCCCO[C@@H](CN(C)C(=O)Cc2ccccc2)[C@H](C)CN([C@@H](C)CO)C(=O)c2cc(NC(=O)C3CCCCC3)ccc2O1,inactive
5,CCOC(=O)Cn1cnc2ccccc2c1=O,inactive
6,Cc1ncc(CO)c(/C=N/O)c1O,inactive
7,COc1ccc(S(=O)(=O)Nc2cccc3c2O[C@@H](CN(C)S(=O)(=O)c2ccccc2)[C@@H](C)CN([C@H](C)CO)C3=O)cc1,inactive
8,C[C@@H]1CN([C@H](C)CO)C(=O)Cc2cc(NC(=O)Nc3ccc(C(F)(F)F)cc3)ccc2O[C@@H]1CN(C)C(=O)NC1CCCCC1,active
9,CC(C)CC#Cc1ccc2c(c1)O[C@@H](CN(C)S(=O)(=O)c1ccc(F)cc1)[C@@H](C)CN([C@@H](C)CO)S2(=O)=O,inactive
10,Cc1cc(C)nc(SCC(=O)NN)n1,inactive
11,Cc1ccc(S(=O)(=O)Nc2ccc3c(c2)C(=O)N([C@H](C)CO)C[C@H](C)[C@@H](CN(C)Cc2ccc(Oc4ccccc4)cc2)O3)cc1,inactive
12,COc1ccc(CN(C)C[C@@H]2Oc3ccc(NC(=O)C4CC4)cc3CC(=O)N([C@H](C)CO)C[C@@H]2C)cc1,inactive
13,COc1ccc(S(=O)(=O)Nc2ccc3c(c2)CC(=O)N([C@@H](C)CO)C[C@@H](C)[C@H](CN(C)S(C)(=O)=O)O3)cc1,inactive
14,C[C@H]1CCCCO[C@@H](CN(C)C(=O)Nc2cccc3ccccc23)[C@@H](C)CN([C@@H](C)CO)C(=O)c2cc(NS(=O)(=O)c3cn(C)cn3)ccc2O1,active
15,O=C1CN(S(=O)(=O)Cc2ccccc2)C[C@@H]2[C@H](c3ccc(C#Cc4cccc(F)c4)cc3)[C@@H](CO)N12,inactive
16,C[C@H](CO)N1C[C@H](C)[C@H](CN(C)C(=O)c2cnccn2)Oc2ncc(-c3cccc(C#N)c3)cc2C1=O,inactive
17,Cc1ccc(S(=O)(=O)Nc2ccc3c(c2)C(=O)N([C@H](C)CO)C[C@H](C)[C@H](CN(C)Cc2ccc(C(F)(F)F)cc2)OCCCC[C@H](C)O3)cc1,active
18,Cc1noc(C)c1NC(=O)Nc1ccc2c(c1)CC(=O)N([C@@H](C)CO)C[C@H](C)[C@H](CN(C)S(=O)(=O)c1c(C)noc1C)O2,inactive
19,C[C@@H]1CN([C@@H](C)CO)C(=O)Cc2cc(NS(=O)(=O)c3cn(C)cn3)ccc2O[C@@H]1CN(C)Cc1ccncc1,inactive
20,CO[C@@H]1[C@@H](O[C@@H]2O[C@H](C)[C@@H](O[C@H]3C[C@@](C)(O)[C@@H](OC(=O)CC(C)C)[C@H](C)O3)[C@H](N(C)C)[C@H]2O)[C@@H](CC=O)C[C@@H](C)[C@@H](O)/C=C\C=C/C[C@@H](C)OC(=O)C[C@H]1OC(C)=O,inactive
21,C[C@@H]1CN([C@@H](C)CO)C(=O)Cc2cc(NC(=O)Nc3ccc(C(F)(F)F)cc3)ccc2O[C@H]1CN(C)C(=O)Nc1ccc(C(F)(F)F)cc1,inactive
22,Cc1cc(O)c(C(C)C)cc1Cl,inactive
23,CCOC(=O)c1c(CN2CCN(Cc3ccccc3)CC2)n(-c2ccccc2)c2cc(Br)c(O)cc12,inactive
24,C[C@H]1CCCCO[C@@H](CN(C)C(=O)Nc2ccc3c(c2)OCO3)[C@@H](C)CN([C@@H](C)CO)C(=O)c2cc(NS(=O)(=O)c3cccs3)ccc2O1,inactive

row,SMILES,cytotoxicity call
1,C[C@@H]1CN([C@@H](C)CO)C(=O)c2cc(NC(=O)Nc3ccccc3)ccc2O[C@@H]1CN(C)Cc1ccc(Oc2ccccc2)cc1,active
2,C[C@@H]1CN([C@H](C)CO)C(=O)c2cc(NC(=O)Nc3ccc(C(F)(F)F)cc3)ccc2O[C@@H]1CN(C)Cc1ccccc1,inactive
3,CCOC(=O)[C@H]1C/C=C/C[C@H](C(=O)OCC)C(=O)O[C@H]2[C@@H](OC)O[C@H](COC(=O)NCCCCCC(=O)NO)[C@@H](OC(=O)Nc3ccccc3)[C@@H]2OC1=O,inactive
4,COc1ccc([Si](C)(C)[C@@H]2[C@@H](CCO)O[C@]3(C(=O)N(Cc4ccc(N(C=O)c5ccccc5)cc4)c4ccccc43)[C@H]2C)cc1,inactive
5,C[C@@H]1CN([C@@H](C)CO)C(=O)c2cc(NC(=O)Nc3ccc(F)cc3)ccc2O[C@@H]1CN(C)C(=O)Nc1cccc2ccccc12,active
6,CN(C)CC(=O)N[C@@H]1CC[C@@H](CC(=O)NCCN2CCCCC2)O[C@H]1CO,inactive
7,C[C@@H]1CN([C@@H](C)CO)C(=O)c2cc(NS(=O)(=O)c3ccc(Cl)cc3)ccc2O[C@@H](C)CCCCO[C@@H]1CN(C)Cc1ccc(C(F)(F)F)cc1,inactive
8,C[C@@H]1CN([C@@H](C)CO)C(=O)c2cccc(NC(=O)Nc3cccc4ccccc34)c2O[C@H]1CN(C)C(=O)NC1CCCCC1,inactive
9,Cc1noc(C)c1NC(=O)Nc1cccc2c1O[C@@H](CN(C)Cc1ccc(Oc3ccccc3)cc1)[C@@H](C)CN([C@@H](C)CO)C2=O,inactive
10,CCOC(=O)[C@H]1C/C=C/C[C@H](C(=O)OCC)C(=O)O[C@H]2[C@@H](OC)O[C@H](CO)[C@@H](OC(=O)c3ccc(Br)cc3)[C@@H]2OC1=O,inactive
11,COc1ccc(CN(C)C[C@@H]2Oc3ccc(NC(=O)Nc4ccc(C(F)(F)F)cc4)cc3C(=O)N([C@H](C)CO)C[C@H]2C)cc1,active
12,COc1ccc(S(=O)(=O)Nc2ccccc2CN(C)C/C=C/c2ccc(Cl)cc2)cc1.O=P(=O)OO,inactive
13,Cc1ccc(S(=O)(=O)N(C)C[C@@H]2Oc3c(NS(C)(=O)=O)cccc3C(=O)N([C@H](C)CO)C[C@H]2C)cc1,inactive
14,CN(C)C1CCN(C(=O)c2cnc(-c3noc4cc(-c5cccc(C(F)(F)F)c5)ccc34)s2)CC1,active
15,C[C@H](CO)N1C[C@H](C)[C@H](CN(C)Cc2ccc3c(c2)OCO3)OCCCC[C@H](C)Oc2ccc(NC(=O)Nc3ccc(C(F)(F)F)cc3)cc2C1=O,active
16,C[C@H](CO)N1C[C@H](C)[C@@H](CN(C)S(=O)(=O)c2ccc(Cl)cc2)OCCCC[C@H](C)Oc2ccc(NS(=O)(=O)c3ccccc3)cc2C1=O,inactive
17,C[C@H]1CCCCO[C@@H](CN(C)Cc2ccc3c(c2)OCO3)[C@@H](C)CN([C@@H](C)CO)C(=O)c2cc(NC(=O)Nc3cccc4ccccc34)ccc2O1,active
18,CC(C)(C)C1CCC(OC[C@@H](O)CN2CCC(CN3C(=O)c4cccc5cccc(c45)C3=O)CC2)CC1 (some centres not stated),active
19,C[C@@H]1CN([C@H](C)CO)C(=O)Cc2cc(NS(C)(=O)=O)ccc2O[C@H]1CN(C)S(=O)(=O)c1cccs1,inactive
20,Cc1noc(C)c1S(=O)(=O)N(C)C[C@H]1Oc2ccc(NS(=O)(=O)c3cccs3)cc2CC(=O)N([C@H](C)CO)C[C@H]1C,inactive
21,Cc1ccc(-c2ccc3c(c2)O[C@H](CN(C)C(=O)Nc2ccc(C(F)(F)F)cc2)[C@@H](C)CN([C@H](C)CO)S3(=O)=O)cc1,inactive
22,COc1cc(OC)c(S(=O)(=O)N(C)Cc2ccccc2)cc1S(=O)(=O)N(C)Cc1ccccc1,inactive
23,COc1ccc(S(=O)(=O)N(C)C[C@H]2Oc3ccc(NC(=O)Cn4cnnn4)cc3CC(=O)N([C@H](C)CO)C[C@@H]2C)cc1,inactive
24,CCC(CCC(C)C1CCC2C3CC=C4CC(O)CCC4(C)C3CCC12C)C(C)C (stereo not drawn) [beta-SITOSTEROL ],inactive

row,SMILES,cytotoxicity call
1,CN1CCN(C(=O)C[C@@H]2CC[C@@H]3[C@H](COc4ccc(NC(=O)c5cscn5)cc4C(=O)N3C)O2)CC1,inactive
2,C[C@@H]1CN([C@H](C)CO)C(=O)c2cccc(NS(=O)(=O)c3ccc(Cl)cc3)c2O[C@@H]1CN(C)C(=O)Nc1ccc(C(F)(F)F)cc1,active
3,CCCCCCOC(=O)N=C(N)c1ccc(NCc2nc3cc(C(=O)N(CCC(=O)OCC)c4ccccn4)ccc3n2C)cc1.CS(=O)(=O)O,inactive
4,CO[C@@H]1[C@@H](O)[C@H](O)[C@H](O)[C@H](O)[C@@H]1O,inactive
5,C[C@@H]1CCCCO[C@@H](CN(C)Cc2ccc(Cl)c(Cl)c2)[C@@H](C)CN([C@H](C)CO)C(=O)c2cc(NS(=O)(=O)c3ccc(Cl)cc3)ccc2O1,inactive
6,COc1ccc(CN(C)C[C@H]2OCCCC[C@@H](C)Oc3ccc(NC(=O)Cc4ccccc4)cc3C(=O)N([C@H](C)CO)C[C@@H]2C)cc1,inactive
7,C[C@H]1CN([C@@H](C)CO)C(=O)c2cc(NS(=O)(=O)c3ccc(F)cc3)ccc2O[C@H]1CN(C)S(=O)(=O)c1cccs1,inactive
8,Cc1noc(C)c1NC(=O)N(C)C[C@@H]1OCCCC[C@H](C)Oc2ccc(NC(=O)C3CCCCC3)cc2C(=O)N([C@@H](C)CO)C[C@@H]1C,inactive
9,C[C@H](CO)N1C[C@H](C)[C@@H](CN(C)Cc2ccc(C(F)(F)F)cc2)OCCCC[C@H](C)Oc2ccc(NS(=O)(=O)c3ccc(F)cc3)cc2C1=O,inactive
10,C[C@@H]1CN([C@@H](C)CO)C(=O)c2cccc(NC(=O)Nc3ccc4c(c3)OCO4)c2O[C@H]1CN(C)S(C)(=O)=O,inactive
11,CO[C@H]1CN(C)C(=O)c2ccc(NC(=O)CC(F)(F)F)cc2OC[C@H](C)N(C(=O)C2CCOCC2)C[C@H]1C,inactive
12,COc1ccc(S(=O)(=O)Nc2ccc3c(c2)CC(=O)N([C@@H](C)CO)C[C@H](C)[C@H](CN(C)Cc2ccc(Cl)c(Cl)c2)O3)cc1,active
13,COc1ccc(S(=O)(=O)N(C)C[C@H]2Oc3ccc(NS(C)(=O)=O)cc3C(=O)N([C@@H](C)CO)C[C@H]2C)cc1,inactive
14,COCC(=O)Nc1ccc2c(c1)OC[C@@H](C)N(C(=O)Cc1ccccn1)C[C@@H](C)[C@@H](OC)CN(C)C2=O,inactive
15,C[C@@H]1CN([C@H](C)CO)C(=O)CCCn2cc(nn2)CO[C@H]1CN(C)C(=O)Nc1ccccc1C(F)(F)F,inactive
16,COc1ccc(NC(=O)N(C)C[C@H]2Oc3ccc(NS(C)(=O)=O)cc3C(=O)N([C@H](C)CO)C[C@H]2C)cc1,inactive
17,C[C@H](CO)N1C[C@H](C)[C@@H](CN(C)Cc2ccc(-c3ccccc3)cc2)Oc2ccc(NS(=O)(=O)c3ccc(Cl)cc3)cc2CC1=O,inactive
18,C[C@@H]1CCCCO[C@H](CN(C)S(=O)(=O)c2cccs2)[C@H](C)CN([C@@H](C)CO)C(=O)c2cc(NC(=O)Cc3ccccc3)ccc2O1,inactive
19,CC(=O)OC1C(=O)C2(C)C(O)CC3OCC3(OC(C)=O)C2C(OC(=O)c2ccccc2)C2(O)CC(OC(=O)C(O)C(NC(=O)c3ccccc3)c3ccccc3)C(C)=C1C2(C)C (configuration not stated),inactive
20,COc1ccc(CN(C)C[C@H]2Oc3ccc(NC(=O)Nc4cccc5ccccc45)cc3CC(=O)N([C@@H](C)CO)C[C@@H]2C)cc1,inactive
21,CCCn1c(=O)c(C#N)cn(C2CC2)c1=O,inactive
22,C[C@@H]1CN([C@@H](C)CO)C(=O)c2cc(NC(=O)Nc3cccc4ccccc34)ccc2O[C@@H](C)CCCCO[C@@H]1CN(C)CC1CCCCC1,active
23,Cc1noc(C)c1NC(=O)Nc1ccc2c(c1)C(=O)N([C@@H](C)CO)C[C@@H](C)[C@@H](CN(C)CC1CCCCC1)OCCCC[C@H](C)O2,inactive
24,COc1ccc(O)c(N)c1,inactive
